Measurements taken from the supplement of paper PMC10338343.
± gives the standard deviation.

system: MILI (PIWIL2) piRISC loaded with L1MC piRNA (26 nt); assay: pre-steady-state target cleavage rate (min^-1); guide: L1MC piRNA 5'p-UAACUAAAUACUAUGCAAGCUGUAGG; MIWI and MILI are mouse PIWI proteins and EfPiwi is from a freshwater sponge; tags in brackets are library labels; higher = faster piRNA-guided slicing of the target; settings: auxiliary factor: 500 nM mouse GTSF1
Experimental: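 Cleave-'n-Seq: a library of target RNAs (target site embedded in constant flanks, ACAGCATTCCGCGTTAGTGATATCCG... 5' flank; DNA-blocked outside the site) at 0.1 nM was incubated with 1 nM active mouse MILI or MIWI piRISC (synthetic 5'-monophosphorylated piRNA guide) with or without 500 nM mouse GTSF1 at 33 °C for 1 min to 16 h. Uncleaved targets were sequenced and normalised to non-target controls, and the pooled three trials were fitted to a burst-and-steady-state model to give the pre-steady-state cleavage rate (min^-1; k3 is constrained to at most 1e-4). Sequence is the target site only; target names encode pairing extent (gX:gY) and contiguous / 1-mismatch / 2-mismatch / bulge geometry. Fits with R² ≤ 0 are excluded.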

Sequence	pre-steady-state target cleavage rate
UCCUGGAUCAGCUGCAUAGUAUUUAGUUA	0.25 ± 0.015
UCCUGGUACAGGUUGCAUAGUAUUAAGUUA	0.326 ± 0.072
UCCUGGAUCACGAUGCAUAGUAUUUAGAAA	0.111 ± 0.017
UCCUGGAUGACGUUGCAUAGUAUUUAGUUA	0.176 ± 0.02
UCCUGGAUGAGCUUGGUAAGUAUUUAGUUA	0.009 ± 0.0036
UCCUGGUUCAGCUUGCUUAGUAUUUAGUUA	0.199 ± 0.017
UCCUGGAUGAGCAUGCAUAGUAUUUAGAUA	0.166 ± 0.024
UCCUGGAUGAGCUUGCAUAGUCUUUAGUUA	0.0764 ± 0.012
UCCUCCAACAGCUUGCAUAGUAAUUAGUUA	0.228 ± 0.018
UCCUGGUACAGCUUGCAUAGUAUUUGUUA	0.0839 ± 0.022
UCCUGCUACACCUUGCAUAGUAUAUAGUUA	0.18 ± 0.037
UCCUGGAACAGCUUGCAUUGAAUUUAGUUA	0.0179 ± 0.006
UCCUGGAACAGCUUGCAUAGUAUUUAGAUUA	0.0966 ± 0.023
UCCUGGAUGUCGUUAGCAUAGUAUUUAGUUA	0.0539 ± 0.012
UCCUGGUACAGCUUCGAUAGUAUUUAGAAA	0.0453 ± 0.014
UCCUGGAUGUCCUUGCAGAGUAUUUAGUUA	0.0231 ± 0.011
UCCUGCUACAGCUUGGAUUGUAUUUAGUUA	0.0899 ± 0.011
UCCUCGUACAGCUUGCAAAGUAUUUAGUUA	0.149 ± 0.01
UCCUGCUACAGCUUGCAUAGUAUUUAGUUC [g2:g25:cont:t1C]	0.317 ± 0.021
UCCUGGAUGUGCUUGCAUAGUAUUUUGUUA	0.0696 ± 0.019
UCCUGGAUCAGCUUGCAUAGUAUAUUGUUA	0.118 ± 0.014
UCCUGGAUGUCGAAGCAUAGUAUUUUGUUA	0.0221 ± 0.0061
UCCUGGAUGUCGAAGCAUAGUAUUGAGUUA	0.00685 ± 0.0034

same assay, conditions: auxiliary factor: none (no GTSF1)

Sequence	pre-steady-state target cleavage rate
UCCUGGAUCAGCUGCAUAGUAUUUAGUUA	0.00821 ± 0.0027
UCCUGGUACAGGUUGCAUAGUAUUAAGUUA	0.00893 ± 0.0037
UCCUGGAUGACGUUGCAUAGUAUUUAGUUA	0.00683 ± 0.0027
UCCUGGAUGAGCUUGGUAAGUAUUUAGUUA	0.00405 ± 0.0023
UCCUGGUUCAGCUUGCUUAGUAUUUAGUUA	0.0104 ± 0.003
UCCUGGAUGAGCAUGCAUAGUAUUUAGAUA	0.00498 ± 0.0025
UCCUGGAUGAGCUUGCAUAGUCUUUAGUUA	0.00627 ± 0.0022
UCCUCCAACAGCUUGCAUAGUAAUUAGUUA	0.0065 ± 0.0021
UCCUGGAUGUCGUUAGCAUAGUAUUUAGUUA	0.00456 ± 0.0029
UCCUGGAUGUCGAACCAAAGUAUUUAGUAA	< 0.0001
UCCUGGAUGUCCUUGCAGAGUAUUUAGUUA	0.00501 ± 0.0024
UCCUGCUACAGCUUGGAUUGUAUUUAGUUA	0.00506 ± 0.0023
UCCUCGUACAGCUUGCAAAGUAUUUAGUUA	0.00953 ± 0.0024
UCCUGCUACAGCUUGCAUAGUAUUUAGUUC [g2:g25:cont:t1C]	0.0145 ± 0.0033
UCCUGGAUGUGCUUGCAUAGUAUUUUGUUA	0.00381 ± 0.0032
UCCUGGAUCAGCUUGCAUAGUAUAUUGUUA	0.00518 ± 0.0025
UCCUGGAUGUCGAAGCAUAGUAUUUUGUUA	0.00241 ± 0.0023
